Most compounds without a hit are left out; they make up all but 19% or so of the library.
HT1080-NT tox: qHTS for induction of synthetic lethality in tumor cells producing 2HG: qHTS for the HT-1080-NT fibrosarcoma cell line | HT-1080-NT fibrosarcoma viability, CellTiter-Glo ATP luminescence, 48 h | 360,000 tested, 1.6% active | Potency, µM (titrated, usually from 46.1 µM), for inactives: top-dose activity, negative = less viability, most hits filed as cytotoxic | AID 686970, 2013;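 note: NT is the 2HG producing partner of a matched IDH1 knockdown line; potency is the fitted concentration of half-maximal effect; 0% = DMSO-treated cells and -100% = media-only wells without cells; nearly all actives have a fitted effect of over 55% in size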
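Viability of the 2HG-overproducing fibrosarcoma line after 48 hours of compound exposure at 37 degrees C was determined by luminescence with CellTiter-Glo, and concentration-effect curves were then fitted and categorized.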
TDP1 cell CPT: qHTS for Inhibitors of human tyrosyl-DNA phosphodiesterase 1 (TDP1): qHTS in cells in presence of CPT; 420,000 tested, 12% active; AID 686979, 2013; chicken DT40 Tdp1-/-;hTDP1 cells + 20 nM CPT, ATP luminescence, 48 h; Potency, µM (highest dose often 46.2 µM), for inactives: at the highest dose activity change, negative = growth inhibition, actives largely listed as inhibitors; note: potency is the fitted concentration of half-maximal effect; nearly all actives have a fitted effect of over 55% in size
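Cell growth measured by CellTiter-Glo luminescence after a minimum 48 h, 37 C compound exposure with 20 nM CPT in Tdp1-knockout DT40 cells stably expressing hTDP1, seeded 400/well; qHTS titration format.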
IL1B secr inh: qHTS for Inhibitors of Inflammasome Signaling: IL-1-beta AlphaLISA Primary Screen | 360,000 tested, 4.7% active | THP-1 LPS/ATP IL-1B secretion, AlphaLISA, 16 h; stronger effect = lower value | activity change, % at 57.5 µM; in the data active = activity change below about -50%; inconclusive = mostly about -30% to -49%
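Secreted IL-1B measured by AlphaLISA bead assay after 16 h compound exposure of THP-1 cells; compounds (final up to 57.5 uM) added 1 h before LPS (250 ng/mL) and ATP (1.25 mM) stimulation; lower signal means less secretion.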
DT40 TDP1 no CPT: qHTS for Inhibitors of human tyrosyl-DNA phosphodiesterase 1 (TDP1): qHTS in cells in absence of CPT; DT40 Tdp1-/- hTDP1 cells, no CPT, ATP luminescence, 48 h; Potency, µM (highest dose often 46.2 µM), without a hit: at the top dose activity change, negative = growth inhibition, usual class: inhibitors; 420,000 tested, 15% active; note: potency is the fitted concentration of half-maximal effect; nearly all actives have a fitted effect of over 55% in size
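Stably hTDP1-transfected Tdp1-null chicken DT40 cells were treated with library compounds minus camptothecin and grown for at least 48 hr at 37 °C, after which cellular ATP was quantified by luminescence.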
HT1080 IDH1KD tx: qHTS for induction of synthetic lethality in tumor cells producing 2HG: qHTS for the HT-1080-IDH1KD cell line; 360,000 tested, 2% active; Potency, µM (doses to about 46.1 µM), for inactives: at the highest dose activity, negative = toxicity, most hits filed as cytotoxic; HT-1080 IDH1 knockdown viability, ATP luminescence, 48 h; AID 686971, 2013;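 note: potency is the fitted concentration of half-maximal effect; 0% = DMSO wells and -100% = cell-free medium wells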
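Viability of IDH1-knockdown HT-1080 fibrosarcoma cells was assessed by CellTiter-Glo after 48 h at 37 °C with titrated compound; concentration-effect curves were classified by fit quality and response size.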
An asterisk follows results filed as active; ? = inconclusive; · = no result given; [ ] = dose if it differs, or a comment. Unless noted, calls come from the whole dose curve; as a rule, active = well fitted curve in the direction sought with a large enough effect; inconclusive = small, poorly fitted or top-dose-only effect, or another doubt; inactive = no such curve, though single readings can be large; an effect the other way counts as inactive or inconclusive. Unless noted, % is set by controls: 0 for no effect and ±100 for the full control effect.

SMILES | HT1080-NT tox | TDP1 cell CPT | IL1B secr inh | DT40 TDP1 no CPT | HT1080 IDH1KD tx
COC(=O)/C(=C1/Oc2cc(C)oc(=O)c2S1)C(F)(F)F | -17% | 2.3µM* | -102* | 2.1µM* | 15µM*
O=C(OCC(=O)N1CCOCC1)c1ccccc1OCc1ccc(Cl)cc1 | -13% | 11% | -17 | ? | -5%
CC1CCN(CCCNC(=O)CCCNC(=O)Cn2cnc3sc4c(c3c2=O)CCCC4)CC1 | -3% | -1% | -101* | 0% | -1%
Cn1c2ccccc2c2ncn(CCCN3CCOCC3)c(=O)c21 | -20% | -3% | 13 | -15% | -7%
O=C(Nc1cccc([N+](=O)[O-])c1)C1COc2ccccc2O1 (stereo not drawn) | 2% | -12% | -7 | ? | 5%
O=c1c2ccc([N+](=O)[O-])cc2ncn1CCOc1cccc(Br)c1 | -20% | ? | 13 | 10µM* | -5%
CC1Cc2ccccc2N1C(=O)C1CCCN(S(=O)(=O)c2cccc3nsnc23)C1 (stereo not drawn) | -11% | ? | -13 | 15µM* | -29%
COc1ccc(OCC(O)CNS(=O)(=O)c2cccs2)cc1 (stereo not drawn) | 4% | ? | 24 | -16% | -1%
COc1cccc(NC(=O)N(C2CCCCC2)C(C)c2cccs2)c1 (stereo not drawn) | ? | 10µM* | 2 | 13µM* | 3%
Cc1ccc(S(=O)(=O)N2CCC(=O)N(C(COCc3cccc(C)c3)Cc3ccccc3)CC2)cc1 (stereo not drawn) | -9% | ? | 6 | ? | -2%
COc1ccc(C)cc1N(C(=O)c1snc(C(N)=O)c1N)C(C(=O)NC1CCCCC1)c1ccc(C)o1 (stereo not drawn) | ? | 18µM* | -55* | 18µM* | ?
CN(C)/N=C/c1ccc(Sc2ccc([N+](=O)[O-])cc2[N+](=O)[O-])o1 | 8% | ? | -27 | 23µM* | ?
C[C@]12c3[nH]c4ccccc4c3CCN1C(=O)C(CC(=O)NCc1cccc(C(F)(F)F)c1)C[C@@H]2C(=O)N1CCCCC1 (stereo partly drawn) | -30% | 21µM* | -66* | 15µM* | ?
O=C(c1ccc(Nc2nc3ccccc3n3nnnc23)cc1)N1CCN(c2ccc(F)cc2)CC1 | · | 10µM* | · | 9.2µM* | ·
COc1ccc(C(=O)NCC(=O)NCc2ccncc2)cc1 | 4% | -6% | 15 | 14% | 8%
CC1CCCC(C)N1C(=O)COC(=O)c1cccnc1Cl (stereo not drawn) | 2% | 15% | 34 | 3% | 3%
COc1ccc(-c2noc(N3CCN(c4ccc(C)cc4)C(C)C3)n2)cc1OC (stereo not drawn) | · | ? | · | 16µM* | ·
Cc1ccc(Cl)cc1N=C(N)N=C(N)N | 8% | ? | -20 | ? | 7%
Cc1c(Cl)cnc(NC(=O)COC(=O)CCc2nc3ccccc3s2)c1Cl | 3% | -21% | 8 | 21% | 5%
C/C(=N\OC(=O)NC1CCCCC1)c1sc(-c2ccccc2)nc1C | -26% | 26µM* | ? | 21µM* | -25%
Cc1ccc(O)c(Nc2nc(-c3ccccc3)nc3ccccc23)c1 | -5% | -11% | -20 | -4% | -5%
O=C(N/N=C\c1ccc([N+](=O)[O-])o1)C1COc2ccccc2O1 (stereo not drawn) | ? | 7.3µM* | -15 | 6.5µM* | 21µM*
Cc1ccsc1/C=N/NC(=O)c1sccc1C | ? | ? | 5 | ? | ?
COc1cccc(NC(=O)c2ccc(CN3CCN(c4ccccc4)CC3)cc2)c1 | -24% | ? | -2 | 18µM* | ?
COC(=O)CSc1ncc(S(=O)(=O)c2ccccc2)c(=O)[nH]1 | 18% | 1% | 20 | -7% | 15%
SMILES | HT1080-NT tox | TDP1 cell CPT | IL1B secr inh | DT40 TDP1 no CPT | HT1080 IDH1KD tx
CCn1c(=S)sc2c(=O)n(CC(=O)NC(C)CCc3ccccc3)c(C)nc21 (stereo not drawn) | 10% | ? | 9 | 29µM* | 7%
Cc1csc2nc(COC(=O)c3ccc(NC(=O)c4ccccc4Br)cc3)cc(=O)n12 | · | 21µM* | · | 18µM* | ·
Cc1ccc(NC(=O)CNc2cccc(S(=O)(=O)N3CCCC3)c2)cc1F | ? | -20% | -67* | ? | -12%
CC(=O)N(c1ccccc1)c1ccccc1[N+](=O)[O-] | 8% | ? | 25 | 26µM* | 0%
CCN(c1ccccc1)S(=O)(=O)c1ccc(NC(=S)NC(=O)c2cccs2)cc1 | -10% | ? | 7 | 23µM* | -26%
CN1CCC(N(C)C(=O)c2cc(-c3ccc(F)cc3)nc3ccccc23)CC1 | -2% | ? | -68* | ? | -3%
O=C(C1CCN(c2ncnc3c2nc2n3CCCCC2)CC1)N1CCN(c2ccc(Cl)cc2)CC1 | · | 10% | · | -2% | ·
CCN1CCCc2cc(CN(CCN3CCOCC3)C(=S)Nc3ccc(OC)cc3)ccc21 | 0% | -17% | -10 | -15% | 1%
